High-throughput results from PubChem.
An excerpt weighted towards active compounds, which were near 1.6% of everything screened.
FBPA coupling cs = qHTS Assay for Inhibitors of Fructose-1,6-bisphosphate Aldolase from Giardia Lamblia: Coupling assay counterscreen; coupling enzyme system counterscreen, AmpLite Red fluorescence; hit rate 0.67% among 290,000; activity change, negative = inhibition, % at 58.2 µM, hits read low; in the data active = activity change below about -30%; also: % is scaled to controls: 0 for no effect and ±100 for the full control effect
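Compounds tested against the coupling enzymes alone at 57.5 uM final; readout was AmpLite Red fluorescence (525/598 nm) after 20 min at RT.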
gsp antag = qHTS for Antagonists of gsp, the Etiologic Mutation Responsible for Fibrous Dysplasia/McCune-Albright Syndrome: qHTS; gsp-mutant cells, cAMP HTRF, 30 min; Potency, µM (top dose mostly 76.9 µM), inactives show top-dose activity change, negative = inhibition, actives largely listed as inhibitors; hit rate 0.4% among 340,000; calls by dose curve; cell line not stated here;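 also: intracellular cAMP measured with PDE inhibitor Ro 20-1724 present during compound exposure; potency is read from the fitted curve at half-maximal effect; % is scaled to controls: 0 for no effect and ±100 for the full control effect; nearly all actives have a fitted effect of over 65% in size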
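HTRF cAMP measurement after 30 min RT detection following 30 min, 37C compound treatment alongside […] (added as 300 uM solution) in G418-selected cells seeded at 2000/well and grown 16–24 h.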
RXFP1 agonist = qHTS Assay for Agonists of the Relaxin Receptor RXFP1; Relaxin receptor 1 (Homo sapiens), Q9HBX9; HEK293T-RXFP1 cAMP TR-FRET, 30 min; response scale: percent of porcine relaxin response, buffer zero; Potency, µM (highest dose often 57.5 µM), for inactives: at the highest dose activation, actives largely listed as activators; hit rate 0.3% among 370,000; active = well fitted activation curve with a large enough effect; inconclusive = small, poorly fitted or top-dose-only effect; also: potency is read from the fitted curve at half-maximal effect; % is scaled to controls: 0 for no effect and ±100 for the full control effect; nearly all actives have a fitted effect of over 60% in size
Target sequence (Q9HBX9 whole entry, looked up): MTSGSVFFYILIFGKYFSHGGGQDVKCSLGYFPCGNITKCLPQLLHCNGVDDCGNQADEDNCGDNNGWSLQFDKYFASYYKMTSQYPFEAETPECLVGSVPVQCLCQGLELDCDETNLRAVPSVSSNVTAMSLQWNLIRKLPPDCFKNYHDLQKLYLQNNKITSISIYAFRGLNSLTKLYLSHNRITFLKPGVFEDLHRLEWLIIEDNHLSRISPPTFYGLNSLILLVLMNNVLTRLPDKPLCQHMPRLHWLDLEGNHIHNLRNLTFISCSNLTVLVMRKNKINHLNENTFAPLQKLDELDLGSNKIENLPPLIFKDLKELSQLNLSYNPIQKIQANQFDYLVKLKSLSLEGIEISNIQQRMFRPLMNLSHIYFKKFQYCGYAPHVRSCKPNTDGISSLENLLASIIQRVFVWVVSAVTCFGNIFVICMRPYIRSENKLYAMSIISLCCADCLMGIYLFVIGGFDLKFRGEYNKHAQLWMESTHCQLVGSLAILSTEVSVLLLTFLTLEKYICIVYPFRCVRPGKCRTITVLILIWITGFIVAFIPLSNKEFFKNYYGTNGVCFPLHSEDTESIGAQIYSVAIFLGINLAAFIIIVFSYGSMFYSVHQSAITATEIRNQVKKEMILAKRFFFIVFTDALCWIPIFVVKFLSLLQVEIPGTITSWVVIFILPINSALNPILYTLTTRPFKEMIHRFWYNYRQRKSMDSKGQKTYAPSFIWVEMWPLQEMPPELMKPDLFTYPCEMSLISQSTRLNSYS
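cAMP rise read by TR-FRET after 30 min, 37C compound exposure (up to 58 uM) in RXFP1-transfected HEK293 cells with Ro 20174 present. EC50 from Hill-equation fits, with 29 nM porcine relaxin as 100% and buffer as basal.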
Giardia killer = Small Molecules that selectively kill Giardia lamblia: qHTS; activity change, % at 7.66 µM, hits read low; Giardia lamblia trophozoite viability; hit rate 0.15% among 340,000; AID 540267, 2011; in the data active = activity change below about -80%; inconclusive = between about -30% and that limit;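 also: parasites exposed to compound for two days anaerobically before the ATP read; % is scaled to controls: 0 for no effect and ±100 for the full control effect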
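Giardia lamblia trophozoites (100 cells/well) were incubated with compounds for 48 h at 37 deg C under anaerobic conditions. Viability was read as ATP content by one-step luminescence after 15-30 min at room temperature.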
RXFP1 antag = qHTS Assay for Antagonists of the Relaxin Receptor RXFP1. Relaxin receptor 1 (Homo sapiens), Q9HBX9. activity change, negative = inhibition, % at 57.5 µM. HEK293-RXFP1, relaxin-stimulated cAMP HTRF, 30 min; active compounds read low. hit rate 0.59% among 350,000. AID 1259400, 2018;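 active = activity change of -60% or lower, but not beyond a set lower limit; inconclusive = change between -60% and -40%, or beyond the set limit; inactive = change above -40%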; also: % is scaled to controls: 0 for no effect and ±100 for the full control effect
gsp agonist = qHTS for Agonist of gsp, the Etiologic Mutation Responsible for Fibrous Dysplasia/McCune-Albright Syndrome: qHTS; gsp mutant cells, cAMP HTRF, 30 min; Potency, µM (doses to about 76.9 µM), without a hit: at the top dose activation (cAMP increase), most hits filed as activators; hit rate 0.13% among 340,000; active = well fitted activation curve with a large enough effect; inconclusive = small, poorly fitted or top-dose-only effect, or another doubt; inactive = no such curve, though single readings can be large or run the other way; cell line not stated here;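 also: phosphodiesterase inhibitor Ro 20-1724 added with compounds to block cAMP breakdown; potency is read from the fitted curve at half-maximal effect; nearly all actives have a fitted effect of over 60% in size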
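Cells stably selected in G418 were plated at 2000/well, grown 16-24 hr, then given compounds in DMSO with the PDE inhibitor […] (300 uM solution added) for 30 min at 37C; cAMP was read by HTRF.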
The depositor's hits bear a star; ? = inconclusive; . = no result given; [ ] = remark or other dose.

SMILES	FBPA coupling cs	gsp antag	RXFP1 agonist	Giardia killer	RXFP1 antag	gsp agonist
CC1CCN(S(=O)(=O)c2nnc(NC(=O)c3cccc([N+](=O)[O-])c3)s2)CC1	-27	?	-1%	-17	-7	43%
O=C(Nc1nc2c(F)cccc2s1)c1ccc([N+](=O)[O-])o1	-2	-10%	4%	-97*	-7	-13%
CCCCn1c(SCC(=O)c2ccc(OC)c(OC)c2)nc2cc(S(N)(=O)=O)ccc21	-13	9%	3%	-11	-75*	-26%
Cc1ccc(NS(=O)(=O)c2ccc3c(c2)[C@H]2C=CC[C@H]2[C@@H](c2ccc(F)cc2)N3)cc1C	.	.	-1%	.	-17	.
O=C(N/N=C/c1ccc(-c2cccc([N+](=O)[O-])c2)o1)c1ccccc1O	1	50µM*	3%	?	-6	-23%
C=CCOc1ccc(C2C(C(=O)c3ccco3)=C(O)C(=O)N2Cc2cccnc2)cc1 (stereo not given)	0	14%	12%	-1	-9	28µM*
Cc1[nH][nH]c(=O)c1C(c1ccc(-c2ccc(Cl)c(C(=O)O)c2)o1)c1c(C)[nH][nH]c1=O	-48*	0%	9%	6	7	3%
Cc1ccc(-c2nn(-c3ccccc3)cc2/C=N/NC(=O)c2ccc(Br)o2)cc1	-2	32µM*	3%	12	-9	0%
CCc1cc(=O)oc2cc(OC(C)=O)cc(OC(C)=O)c12	2	-1%	26%	-6	18	10µM*
O=C(Nc1ccccc1)c1ccc(F)c(S(=O)(=O)N2CCOCC2)c1	2	-30%	0%	5	-5	4%
O=C(NCCc1csc(-c2cccc(F)c2)n1)c1cccs1	.	.	0%	.	1	.
COc1ccccc1C(CNC(=O)c1cccc(S(=O)(=O)N2CCCc3ccccc32)c1)N(C)C (stereo not given)	.	2%	.	6	-2	?
CCN(CCNCC(O)COCc1ccc(Cl)cc1)c1cccc(C)c1 (stereo not given)	-1	11%	1%	-13	-70*	7%[15.4 µM]
Cc1nc(NC2CCCCC2)c2nc(-c3ccccc3)n(CCN(C)C)c2n1	3	.	.	.	.	.
O=C(CN1C(=O)NC2(CCCC2)C1=O)Nc1nc(-c2ccc(F)c(F)c2)cs1	.	4%	-3%	3	-36	5%
Cc1ccc(C2=NCCn3nc4cc(C(F)(F)F)ccc4c32)cc1	.	3%	0%	7	.	6%
CCCSC(=S)c1c(C)[nH]n(-c2ccccc2)c1=O	-12	?	0%	4	-70*	15%
COc1ccc(/C=C2\SC(=S)N(CCCC(=O)Nc3ccccc3C(=O)O)C2=O)cc1OC	.	35µM*	1%	-14	-18	?
CCN(CC)S(=O)(=O)c1ccc2c(c1)N(CC(=O)NCc1ccccn1)C(=O)CO2	4	-5%	25µM*	-7	43	?
CCOC(=O)N1CCC(NC(=O)c2oc3c(c2C)-c2[nH]ncc2CC3)CC1	-41*	5%	0%	9	6	0%
CCc1cccc(C)c1NC(=O)Nc1c(Br)cnn1C	0	3%	4%	-18	6	-7%
Oc1c(Br)cc(Br)cc1/C=N/c1nc2c(s1)CCCC2	.	-24%	.	-4	-37	32%
Cc1cccc(NC(=O)CN2CCc3cc4c(cc3C2C)OCCCO4)c1 (stereo not given)	0	-21%	0%	-12	-13	15%
Cc1sc2ncnc(N3CCC(C(=O)NNC(=O)COc4ccc(Cl)cc4)CC3)c2c1C	.	32µM*	.	-7	-14	?
CCOC(=O)C1CCCN(C(=O)c2cc(S(=O)(=O)N(C)C)ccc2N2CCCC2)C1 (stereo not given)	.	2%	-1%	2	-71*	-2%[15.4 µM]
SMILES	FBPA coupling cs	gsp antag	RXFP1 agonist	Giardia killer	RXFP1 antag	gsp agonist
N#C/C(=C(/O)C(Cl)(Cl)Cl)c1nc2ccccc2[nH]1	-2	28µM*	3%	?	-17	-12%
O=C(NC1CCN(Cc2ccccc2)CC1)c1cc(S(=O)(=O)N2CCOCC2)ccc1Cl	.	50µM*	.	-4	-2	21%
N[C@H]1CN(c2c(F)cc3c(=O)c(C(=O)O)cn(C4C[C@@H]4F)c3c2Cl)CC12CC2 (stereo not given in full)	.	.	.	.	-17	.
Cc1cc(NC(=O)CN2CCN(c3ccccc3O)CC2)no1	1	-5%	0%	-4	-4	-63%
O=C(O)CSC1=NS(=O)(=O)c2ccccc21	.	.	.	52	.	.
COc1cc([N+](=O)[O-])ccc1NC(=O)COC(=O)c1n[nH]c2ccccc12	0	40µM*	4%	0	2	8%[15.4 µM]
Cc1sc2ncnc(N3CCC(C(=O)NNC(=O)COc4ccc(Br)cc4)CC3)c2c1C	.	32µM*	1%	12	-19	-17%[15.4 µM]
CN1C(=O)/C(=C/c2ccccc2Cl)Sc2ccc(C(=O)N3CCCC3)cc21	-2	32µM*	-1%	-15	-15	1%
O=C(Nc1nnc(S(=O)(=O)N2CCCC2)s1)c1cccc([N+](=O)[O-])c1	.	50µM*	-1%	-12	-21	?
COc1ccc(-c2nn(-c3ccccc3F)cc2CNCCn2nc(C)cc2C)cc1	2	-12%	-3%	2	12	-49%
CC(=O)Nc1c(Cl)cnn(-c2ccccc2)c1=O	.	-11%	.	-27	5	-1%
CCC(C(=O)Nc1ccccc1N1CCCC1)c1ccccc1 (stereo not given)	.	-29%	0%	3	-68*	-38%
CCc1nnc(NC(=O)CSc2nnc(-c3ccccc3O)n2CC)s1	5	-7%	1%	-13	15	13%
O=C(O)c1cc(NC(=O)c2ccc3c(c2)C(=O)N(Cc2cccnc2)C3=O)cc(C(=O)O)c1	0	12%	7%	-4	-7	0%
COc1ccc(C(C)=O)cc1Cn1c(=O)cc(C)[nH]c1=O	-1	1%	2%	-18	1	-1%
